In article PMC7862700, “An all-to-all approach to the identification of sequence-specific readers for epigenetic DNA modifications on cytosine” one finds binding signal data, which are given here for one sequence.

Experiment in all cases: DAPPL (digital affinity profiling via proximity ligation, sequencing); 10 mM Tris-HCl pH 7.5, 50 mM NaCl, 1 mM DTT, 4% glycerol, room temperature, 30 min; GST-TFs on glutathione beads, 16-mer random dsDNA library, 0.1% formaldehyde crosslink after washing; high values mean tight binding
One assay deals with T1, FEV (Homo sapiens, UniProt Q99581 1-238).
T1 sequence: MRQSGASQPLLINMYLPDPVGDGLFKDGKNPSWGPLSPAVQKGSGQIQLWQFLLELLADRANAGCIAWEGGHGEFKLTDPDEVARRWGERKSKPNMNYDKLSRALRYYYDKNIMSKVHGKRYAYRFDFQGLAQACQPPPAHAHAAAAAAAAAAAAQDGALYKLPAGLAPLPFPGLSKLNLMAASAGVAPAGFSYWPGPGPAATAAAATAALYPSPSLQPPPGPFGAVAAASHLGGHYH
To be noted: protein: recombinant; tags: N-terminal GST; dsDNA, one strand shown. The procedure, abridged:
(§1)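 Pools of DNA-barcoded human transcription factors, expressed in yeast as GST fusions on glutathione beads and combined with a tag-only sample, were incubated with 200 nmole of a 16-mer random double-stranded DNA library. Incubation took 30 min at room temperature in Tris/NaCl/DTT/glycerol buffer and was followed by washing, 0.1% formaldehyde crosslinking, proximity ligation (BsaI/T4 ligase, 1 h, 37 °C), PCR amplification and sequencing on an Illumina NextSeq500. Binding signal is the ratio of a hexamer's read frequency for a factor to its frequency for the tag-only sample.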

A further assay deals with ETV5 (Homo sapiens, UniProt P41161 1-510). As to conditions: protein: recombinant; tags: N-terminal GST; dsDNA, one strand shown. In a few lines: as §1
ETV5, sequence (P41161 whole entry): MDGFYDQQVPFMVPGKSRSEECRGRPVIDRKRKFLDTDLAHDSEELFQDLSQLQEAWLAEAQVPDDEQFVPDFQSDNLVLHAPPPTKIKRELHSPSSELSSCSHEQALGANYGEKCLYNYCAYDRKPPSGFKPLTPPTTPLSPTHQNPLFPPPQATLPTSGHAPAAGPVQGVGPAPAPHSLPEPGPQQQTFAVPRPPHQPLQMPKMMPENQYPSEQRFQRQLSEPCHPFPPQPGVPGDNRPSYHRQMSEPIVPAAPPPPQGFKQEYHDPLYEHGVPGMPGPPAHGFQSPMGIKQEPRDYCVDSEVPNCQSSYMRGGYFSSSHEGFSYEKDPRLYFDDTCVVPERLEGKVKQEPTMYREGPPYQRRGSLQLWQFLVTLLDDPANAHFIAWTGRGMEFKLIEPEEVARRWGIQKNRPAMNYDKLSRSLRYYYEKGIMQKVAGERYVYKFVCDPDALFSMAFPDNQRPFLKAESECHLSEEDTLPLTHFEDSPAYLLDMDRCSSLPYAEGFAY
Another assay concerns the target HSF1 (Homo sapiens, UniProt Q00613 1-529). To be noted: protein: recombinant; tags: N-terminal GST; chain copies: 3; dsDNA, one strand shown. In a few lines:
as §1

The target in another assay is T2, SPIC (Homo sapiens, UniProt Q8N5J4 1-248).
T2 sequence: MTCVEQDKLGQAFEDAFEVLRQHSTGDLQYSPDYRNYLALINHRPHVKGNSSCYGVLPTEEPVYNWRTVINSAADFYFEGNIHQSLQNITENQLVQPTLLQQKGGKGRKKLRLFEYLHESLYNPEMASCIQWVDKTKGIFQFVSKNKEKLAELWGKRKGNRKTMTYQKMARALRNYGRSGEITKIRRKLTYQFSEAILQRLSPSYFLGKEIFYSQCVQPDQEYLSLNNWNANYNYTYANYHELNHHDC
As to conditions: protein: recombinant; tags: N-terminal GST; dsDNA, one strand shown. In a few lines:
as §1

Another assay concerns the target ELF4 (Homo sapiens, UniProt Q99607 1-663). As to conditions: protein: recombinant; tags: N-terminal GST; dsDNA, one strand shown. In a few lines: as §1
For another assay, the target named is T3, ELK4 (Homo sapiens, UniProt P28324-2 1-405).
T3 sequence: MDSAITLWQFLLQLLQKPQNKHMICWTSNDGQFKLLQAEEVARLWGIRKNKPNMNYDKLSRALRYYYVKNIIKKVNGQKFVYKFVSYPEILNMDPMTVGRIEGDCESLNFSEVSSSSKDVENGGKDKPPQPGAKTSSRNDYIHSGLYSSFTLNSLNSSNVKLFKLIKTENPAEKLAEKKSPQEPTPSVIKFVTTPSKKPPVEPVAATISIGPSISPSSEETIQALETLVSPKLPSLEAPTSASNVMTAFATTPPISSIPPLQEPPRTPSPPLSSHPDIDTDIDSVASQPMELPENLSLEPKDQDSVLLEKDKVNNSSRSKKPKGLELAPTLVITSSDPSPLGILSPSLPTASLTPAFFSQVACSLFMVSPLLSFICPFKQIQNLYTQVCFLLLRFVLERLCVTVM
To be noted: protein: recombinant; tags: N-terminal GST; dsDNA, one strand shown. In a few lines: as §1

Another assay concerns the target T4, ETV2 (Homo sapiens, UniProt O00321 1-342).
T4 sequence: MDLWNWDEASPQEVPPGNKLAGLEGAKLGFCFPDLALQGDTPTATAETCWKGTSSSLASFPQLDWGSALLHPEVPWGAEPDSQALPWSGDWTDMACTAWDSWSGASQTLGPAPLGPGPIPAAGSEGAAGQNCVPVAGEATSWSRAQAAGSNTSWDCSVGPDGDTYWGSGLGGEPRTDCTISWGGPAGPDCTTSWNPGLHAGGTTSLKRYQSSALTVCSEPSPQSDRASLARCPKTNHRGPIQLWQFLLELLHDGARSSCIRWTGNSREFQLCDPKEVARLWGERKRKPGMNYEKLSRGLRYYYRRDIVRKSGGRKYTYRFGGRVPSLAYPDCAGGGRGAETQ
To be noted: protein: recombinant; tags: N-terminal GST; dsDNA, one strand shown. In a few lines:
as §1

The next assay deals with T5, ELF3 (Homo sapiens, UniProt P78545 1-371).
T5 sequence: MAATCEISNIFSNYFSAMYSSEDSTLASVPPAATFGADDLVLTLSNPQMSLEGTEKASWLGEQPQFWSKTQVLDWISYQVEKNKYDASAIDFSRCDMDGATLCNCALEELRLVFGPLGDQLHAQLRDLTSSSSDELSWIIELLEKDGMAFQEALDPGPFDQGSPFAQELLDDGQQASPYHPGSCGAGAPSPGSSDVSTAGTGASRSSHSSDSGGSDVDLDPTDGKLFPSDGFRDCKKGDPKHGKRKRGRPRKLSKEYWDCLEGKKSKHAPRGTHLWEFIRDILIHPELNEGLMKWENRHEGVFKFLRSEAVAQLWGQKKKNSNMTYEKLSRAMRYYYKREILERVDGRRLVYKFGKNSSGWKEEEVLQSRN
To be noted: protein: recombinant; tags: N-terminal GST; dsDNA, one strand shown. The procedure, abridged: as §1

Another assay deals with CRX (Homo sapiens, UniProt O43186 1-299). To be noted: protein: recombinant; tags: N-terminal GST; dsDNA, one strand shown. In a few lines:
as §1

The next assay has as its target ETV1 (Homo sapiens, UniProt P50549 1-477). To be noted: protein: recombinant; tags: N-terminal GST; dsDNA, one strand shown. The procedure, abridged: as §1
The target of the next assay is T6, ERF (Homo sapiens, UniProt P50548 1-548).
T6 sequence: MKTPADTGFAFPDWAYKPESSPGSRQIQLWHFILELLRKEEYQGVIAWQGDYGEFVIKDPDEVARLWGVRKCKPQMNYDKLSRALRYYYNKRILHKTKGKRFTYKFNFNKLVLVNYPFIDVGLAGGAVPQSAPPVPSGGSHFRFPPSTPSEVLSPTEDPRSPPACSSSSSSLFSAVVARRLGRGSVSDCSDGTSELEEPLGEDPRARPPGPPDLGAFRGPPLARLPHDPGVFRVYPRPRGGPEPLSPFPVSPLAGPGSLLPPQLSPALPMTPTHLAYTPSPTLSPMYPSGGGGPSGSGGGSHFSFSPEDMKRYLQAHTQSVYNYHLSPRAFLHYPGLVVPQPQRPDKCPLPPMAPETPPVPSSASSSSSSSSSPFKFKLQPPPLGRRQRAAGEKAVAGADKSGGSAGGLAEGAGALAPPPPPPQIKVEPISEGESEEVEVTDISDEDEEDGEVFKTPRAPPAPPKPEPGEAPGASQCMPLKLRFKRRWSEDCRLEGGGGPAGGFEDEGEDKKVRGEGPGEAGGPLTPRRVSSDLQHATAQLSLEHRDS
As to conditions: protein: recombinant; tags: N-terminal GST; dsDNA, one strand shown. The procedure, abridged:
as §1

A further assay concerns the target T7, ETV3L (Homo sapiens, UniProt Q6ZN32 1-361).
T7 sequence: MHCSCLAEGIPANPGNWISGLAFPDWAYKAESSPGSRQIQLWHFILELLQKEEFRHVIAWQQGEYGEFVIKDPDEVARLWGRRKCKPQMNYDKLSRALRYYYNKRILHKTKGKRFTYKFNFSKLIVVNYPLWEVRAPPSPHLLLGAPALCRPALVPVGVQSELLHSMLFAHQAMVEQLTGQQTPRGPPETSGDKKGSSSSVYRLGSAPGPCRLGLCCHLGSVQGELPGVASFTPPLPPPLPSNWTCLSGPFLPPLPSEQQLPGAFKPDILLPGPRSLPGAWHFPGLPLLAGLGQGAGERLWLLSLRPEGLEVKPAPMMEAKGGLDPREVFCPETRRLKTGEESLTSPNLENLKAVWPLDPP
As to conditions: protein: recombinant; tags: N-terminal GST; dsDNA, one strand shown. In a few lines: as §1

Another assay has as its target T8, ETS2 (Homo sapiens, UniProt P15036 1-469).
T8 sequence: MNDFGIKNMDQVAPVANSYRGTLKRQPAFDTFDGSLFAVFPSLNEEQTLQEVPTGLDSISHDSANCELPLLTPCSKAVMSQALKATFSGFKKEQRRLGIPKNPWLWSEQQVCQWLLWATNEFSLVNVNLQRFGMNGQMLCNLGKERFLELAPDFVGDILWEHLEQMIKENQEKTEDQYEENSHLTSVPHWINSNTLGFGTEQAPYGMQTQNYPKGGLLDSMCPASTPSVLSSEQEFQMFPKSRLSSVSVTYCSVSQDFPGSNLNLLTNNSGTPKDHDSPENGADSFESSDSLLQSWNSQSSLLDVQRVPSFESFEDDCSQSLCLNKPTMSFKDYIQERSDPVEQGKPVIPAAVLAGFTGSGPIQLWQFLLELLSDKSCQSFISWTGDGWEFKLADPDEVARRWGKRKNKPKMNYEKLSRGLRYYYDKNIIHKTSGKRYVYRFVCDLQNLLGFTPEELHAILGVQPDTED
As to conditions: protein: recombinant; tags: N-terminal GST; dsDNA, one strand shown. The procedure, abridged: as §1

The target of another assay is T9, SPDEF (Homo sapiens, UniProt O95238 1-335).
T9 sequence: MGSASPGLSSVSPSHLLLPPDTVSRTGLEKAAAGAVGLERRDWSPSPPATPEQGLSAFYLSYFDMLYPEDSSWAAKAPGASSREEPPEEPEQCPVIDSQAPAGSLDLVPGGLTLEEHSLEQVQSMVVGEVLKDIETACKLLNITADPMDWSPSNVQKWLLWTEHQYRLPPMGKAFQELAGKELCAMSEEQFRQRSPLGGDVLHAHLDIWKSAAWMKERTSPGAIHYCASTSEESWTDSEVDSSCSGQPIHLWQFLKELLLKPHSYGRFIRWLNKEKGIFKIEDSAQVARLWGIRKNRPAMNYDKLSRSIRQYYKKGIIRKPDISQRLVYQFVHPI
As to conditions: protein: recombinant; tags: N-terminal GST; dsDNA, one strand shown. In a few lines:
as §1

The next assay concerns the target T10, ETV7 (Homo sapiens, UniProt Q9Y603 1-341).
T10 sequence: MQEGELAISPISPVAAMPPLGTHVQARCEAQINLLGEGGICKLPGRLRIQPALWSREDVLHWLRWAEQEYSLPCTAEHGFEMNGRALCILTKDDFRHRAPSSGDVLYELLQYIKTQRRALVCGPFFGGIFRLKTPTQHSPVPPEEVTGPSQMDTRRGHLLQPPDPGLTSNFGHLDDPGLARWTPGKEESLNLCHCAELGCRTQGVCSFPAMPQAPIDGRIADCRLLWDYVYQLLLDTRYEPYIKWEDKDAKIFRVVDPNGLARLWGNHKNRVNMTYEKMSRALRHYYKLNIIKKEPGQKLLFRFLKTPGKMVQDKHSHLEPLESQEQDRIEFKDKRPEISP
As to conditions: protein: recombinant; tags: N-terminal GST; dsDNA, one strand shown. In a few lines: as §1

Another assay addresses T11, ELF5 (Homo sapiens, UniProt Q9UKW6-2 1-255).
T11 sequence: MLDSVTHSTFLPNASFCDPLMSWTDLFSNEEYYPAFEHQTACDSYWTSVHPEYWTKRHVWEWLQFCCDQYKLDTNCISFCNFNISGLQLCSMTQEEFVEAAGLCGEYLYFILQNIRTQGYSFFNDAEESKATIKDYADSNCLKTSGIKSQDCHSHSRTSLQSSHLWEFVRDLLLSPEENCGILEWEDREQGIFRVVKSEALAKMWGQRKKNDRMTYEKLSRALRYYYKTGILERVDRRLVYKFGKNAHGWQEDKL
As to conditions: protein: recombinant; tags: N-terminal GST; dsDNA, one strand shown. In a few lines: as §1

The next assay concerns the target T12, ETV3 (Homo sapiens, UniProt P41162-2 1-143).
T12 sequence: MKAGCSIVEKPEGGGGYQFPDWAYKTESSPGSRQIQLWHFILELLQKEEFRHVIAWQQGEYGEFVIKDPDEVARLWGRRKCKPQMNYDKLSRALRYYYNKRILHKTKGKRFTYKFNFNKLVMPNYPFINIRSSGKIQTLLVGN
As to conditions: protein: recombinant; tags: N-terminal GST; dsDNA, one strand shown. In a few lines: as §1

For the next assay, the target named is ETV6 (Homo sapiens, UniProt P41212 1-452). To be noted: protein: recombinant; tags: N-terminal GST; dsDNA, one strand shown. In a few lines:
as §1

ETV1, sequence (P50549 whole entry): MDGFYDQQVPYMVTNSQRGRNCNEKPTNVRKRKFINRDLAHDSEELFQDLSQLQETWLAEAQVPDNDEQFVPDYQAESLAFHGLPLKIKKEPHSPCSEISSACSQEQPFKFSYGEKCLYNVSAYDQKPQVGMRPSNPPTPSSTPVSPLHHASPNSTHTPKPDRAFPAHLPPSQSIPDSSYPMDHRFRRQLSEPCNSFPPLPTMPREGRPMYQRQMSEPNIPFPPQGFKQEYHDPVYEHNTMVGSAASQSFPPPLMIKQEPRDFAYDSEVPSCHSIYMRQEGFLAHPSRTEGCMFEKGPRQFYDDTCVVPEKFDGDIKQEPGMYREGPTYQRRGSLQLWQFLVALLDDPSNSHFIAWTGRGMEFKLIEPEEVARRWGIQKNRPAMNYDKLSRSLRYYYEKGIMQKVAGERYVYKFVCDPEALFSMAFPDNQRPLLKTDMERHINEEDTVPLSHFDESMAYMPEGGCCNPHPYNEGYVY
CRX, sequence (O43186 whole entry): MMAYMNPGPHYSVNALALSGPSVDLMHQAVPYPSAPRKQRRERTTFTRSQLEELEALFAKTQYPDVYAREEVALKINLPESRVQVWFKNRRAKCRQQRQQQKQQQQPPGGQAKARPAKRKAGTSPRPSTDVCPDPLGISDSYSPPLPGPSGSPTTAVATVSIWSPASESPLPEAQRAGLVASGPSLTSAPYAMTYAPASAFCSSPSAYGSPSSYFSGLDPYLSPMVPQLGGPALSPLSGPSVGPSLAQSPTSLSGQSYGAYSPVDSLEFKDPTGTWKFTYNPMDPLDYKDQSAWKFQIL
ETV6, sequence (P41212 whole entry): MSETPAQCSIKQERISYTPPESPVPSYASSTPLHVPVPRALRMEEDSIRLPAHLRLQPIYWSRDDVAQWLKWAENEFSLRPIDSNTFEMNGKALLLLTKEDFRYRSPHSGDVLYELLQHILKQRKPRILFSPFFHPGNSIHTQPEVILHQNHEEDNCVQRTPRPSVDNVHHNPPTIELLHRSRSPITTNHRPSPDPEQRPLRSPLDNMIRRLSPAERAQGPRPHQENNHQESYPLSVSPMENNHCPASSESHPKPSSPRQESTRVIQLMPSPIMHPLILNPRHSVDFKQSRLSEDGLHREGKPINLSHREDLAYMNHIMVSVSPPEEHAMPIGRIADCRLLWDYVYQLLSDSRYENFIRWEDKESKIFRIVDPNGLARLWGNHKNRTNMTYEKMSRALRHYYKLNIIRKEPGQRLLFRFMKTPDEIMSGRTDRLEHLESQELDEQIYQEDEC
HSF1, sequence (Q00613 whole entry): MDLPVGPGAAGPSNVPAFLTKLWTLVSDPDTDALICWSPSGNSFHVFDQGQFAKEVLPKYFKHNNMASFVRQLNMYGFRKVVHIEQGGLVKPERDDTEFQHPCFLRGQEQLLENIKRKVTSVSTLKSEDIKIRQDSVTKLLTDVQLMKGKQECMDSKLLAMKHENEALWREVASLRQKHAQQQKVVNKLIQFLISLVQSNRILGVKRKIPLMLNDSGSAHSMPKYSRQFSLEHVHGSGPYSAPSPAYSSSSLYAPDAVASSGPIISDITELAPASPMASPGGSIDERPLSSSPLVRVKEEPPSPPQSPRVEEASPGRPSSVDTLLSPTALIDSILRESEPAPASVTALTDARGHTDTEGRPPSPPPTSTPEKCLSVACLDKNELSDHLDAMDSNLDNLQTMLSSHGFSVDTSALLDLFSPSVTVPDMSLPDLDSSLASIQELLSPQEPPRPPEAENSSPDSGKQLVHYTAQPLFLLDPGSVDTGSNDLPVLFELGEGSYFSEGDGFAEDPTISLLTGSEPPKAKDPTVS
ELF4, sequence (Q99607 whole entry): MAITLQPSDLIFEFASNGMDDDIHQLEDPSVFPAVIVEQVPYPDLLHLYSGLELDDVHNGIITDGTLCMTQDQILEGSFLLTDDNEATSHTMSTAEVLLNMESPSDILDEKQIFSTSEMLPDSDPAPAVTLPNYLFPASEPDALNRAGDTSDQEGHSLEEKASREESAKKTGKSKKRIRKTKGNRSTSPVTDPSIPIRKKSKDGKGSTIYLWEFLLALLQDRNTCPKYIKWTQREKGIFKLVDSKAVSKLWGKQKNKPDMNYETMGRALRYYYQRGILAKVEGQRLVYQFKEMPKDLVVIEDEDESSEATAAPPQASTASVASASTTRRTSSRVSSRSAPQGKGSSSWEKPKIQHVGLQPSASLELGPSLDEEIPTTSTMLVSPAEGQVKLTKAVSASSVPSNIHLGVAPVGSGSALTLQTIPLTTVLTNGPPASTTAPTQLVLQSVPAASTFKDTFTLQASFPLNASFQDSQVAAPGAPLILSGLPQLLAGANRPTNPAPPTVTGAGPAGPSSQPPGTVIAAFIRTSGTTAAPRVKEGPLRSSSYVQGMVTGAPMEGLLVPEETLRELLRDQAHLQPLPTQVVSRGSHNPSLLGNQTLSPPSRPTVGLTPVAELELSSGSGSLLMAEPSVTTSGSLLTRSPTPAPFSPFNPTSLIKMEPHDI

Consider TTGACT, for which the binding signal was 1.15 fold enrichment (6-mer frequency, TF over GST control) with FEV; 1.13 fold enrichment (6-mer frequency, TF over GST control) with ETV5; 1.12 fold enrichment (6-mer frequency, TF over GST control) in the assay with HSF1; 1.15 fold enrichment (6-mer frequency, TF over GST control) with SPIC; 1.21 fold enrichment (6-mer frequency, TF over GST control) with ELF4; 1.3 fold enrichment (6-mer frequency, TF over GST control) in the assay with ELK4. In addition, the binding signal in the assay with ETV2 was 1.27 fold enrichment (6-mer frequency, TF over GST control); with ELF3, 1.15 fold enrichment (6-mer frequency, TF over GST control); in the assay with CRX, 1.09 fold enrichment (6-mer frequency, TF over GST control); with ETV1, 1.18 fold enrichment (6-mer frequency, TF over GST control); with ERF, 1.18 fold enrichment (6-mer frequency, TF over GST control); with ETV3L, 1.09 fold enrichment (6-mer frequency, TF over GST control). The binding signal with ETS2 is 1.14 fold enrichment (6-mer frequency, TF over GST control); with SPDEF, 1.15 fold enrichment (6-mer frequency, TF over GST control); with ETV7, 1.22 fold enrichment (6-mer frequency, TF over GST control); in the assay with ELF5 it was 1.08 fold enrichment (6-mer frequency, TF over GST control); in the assay with ETV3 it was 1.15 fold enrichment (6-mer frequency, TF over GST control); in the assay with ETV6, 1.24 fold enrichment (6-mer frequency, TF over GST control).
